PfHsp40 yeast = compounds rescuing yeast from Plasmodium falciparum HSP40 toxicity; S. cerevisiae expressing PfHsp40, growth rescue, ATP luminescence; actives 0.68% (n = 340,000); growth rescue, % at 12.5 µM; AID 504582; in the data active = growth rescue above about 28%, passing the limit was not always enough; inconclusive = no clear call, values can overlap the other calls;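 also: yeast W303a lacking pdr1 and pdr3 grown in galactose medium; growth measured after three days at 30 °C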
RN4220 kill = kills Staphylococcus aureus RN4220; S. aureus RN4220 growth, OD600, 16 h; inhibition, % (no concentration beside the values); actives 0.33% (n = 330,000); AID 1259311; in the data active = inhibition above about 85%
ugtP null kill = compounds lethal to S. aureus RN4220 ugtP deletion mutant; actives 0.54% (n = 330,000); OD600 growth, 16 h; growth inhibition, % (no concentration beside the values); AID 1259309; in the data active = growth inhibition above about 68%
PrP 5UTR inh = inhibition of PrP 5' UTR reporter expression | actives 0.35% (n = 340,000) | cell-based PrP 5' UTR mRNA reporter, plate reader | inhibition, % (test concentration not listed); in the data active = inhibition above about 52%
TcdB inh = TcdB glycohydrolase inhibition; TcdB glycohydrolase enzymatic assay, plate reader; inhibition, % at 9.99 µM; actives 0.24% (n = 350,000); in the data active = inhibition above about 10%
PrP 5UTR single = prion 5' UTR mRNA inhibition, cherry-pick retest. shares compounds with PrP 5UTR inh. cell-based prion protein 5' UTR reporter, plate reader. inhibition, % at 2.5 µM. actives 48% (n = 1,100). AID 504592; in the data active = inhibition above about 54%; inconclusive = no clear call, values can overlap the other calls
Large screens that a line does not name were inactive (follow-up assays come after a bar, where shown); ! = a repeat was not active. Hits are enriched below; roughly 1.2% of the tested compounds scored in any of these assays.

CCNC(=O)C1CCCN(C(=O)c2ccc(-c3ccccc3)cc2)CC1 (stereo not drawn)	none (no result: PfHsp40 yeast, RN4220 kill, ugtP null kill, PrP 5UTR inh)
Cc1cc(C2CCCCC2)n(O)c(=O)c1	PfHsp40 yeast inconclusive, PrP 5UTR inh 68.9 (no result: RN4220 kill, ugtP null kill) | PrP 5UTR single inactive
O=C(NCc1cccnc1)c1ccccc1Br	PrP 5UTR inh 76.9 (no result: TcdB inh) | PrP 5UTR single inactive
N#CC1=C(N)Oc2cc(N)ccc2C1c1cccc(F)c1 (stereo not drawn)	none
Cn1nnnc1SCC(=O)N1CCN(S(=O)(=O)c2ccccc2)CC1	PrP 5UTR inh 71.0 | PrP 5UTR single inactive
CN(C(=O)COC(=O)c1ccc(Cl)nc1)C1CCS(=O)(=O)C1 (stereo not drawn)	PrP 5UTR inh 68 | PrP 5UTR single inactive
CC=Cc1ccc2n(c1=O)C[C@H]1[C@H](CO)[C@@H](C(=O)N[C@H](C)c3ccccc3)N(C(=O)c3ccccn3)[C@@H]21 (mixture of isomers)	none (no result: PfHsp40 yeast, RN4220 kill, ugtP null kill, PrP 5UTR inh)
CC(C)CNC(=O)COC(=O)C1c2ccccc2Oc2ccccc21	PrP 5UTR inh 77 | PrP 5UTR single inactive
COc1cccc(C(=O)Nc2ccc3c(c2)OC[C@H](C)N(C)C[C@H](C)[C@@H](OC)CN(C)C3=O)c1	none (no result: PfHsp40 yeast, RN4220 kill, ugtP null kill, PrP 5UTR inh)
NC(=O)c1oc2ccccc2c1NC(=O)c1ccc(F)cc1	none
COc1ccc(Br)cc1C=NNC(=O)CNC(=O)/C=C/c1ccccc1OC	none (no result: PfHsp40 yeast, PrP 5UTR inh, TcdB inh)
COc1ccc2c3c([nH]c2c1)[C@H](CO)N(C(=O)C1CC1)CC31CCN(S(C)(=O)=O)CC1	none (no result: PfHsp40 yeast, RN4220 kill, ugtP null kill, PrP 5UTR inh)
O=C(Nc1cc(Cl)ccc1-n1cncn1)c1ccco1	none
C#C[C@]1(O)CC[C@H]2[C@@H]3CCc4cc(OC5CCCC5)ccc4[C@H]3CC[C@@]21C	PrP 5UTR inh 61! (no result: RN4220 kill, ugtP null kill) | PrP 5UTR single inactive
O=C(NCc1ccccc1)c1ccccc1Br	none
COCCNC(=O)C[C@H]1CC[C@@H]2[C@H](COC[C@@H](O)CN2C(=O)Nc2ccccc2OC)O1	none (no result: PfHsp40 yeast, RN4220 kill, ugtP null kill, PrP 5UTR inh)
CN(C)c1ccc2c(c1)OC(N)=C(C#N)C2c1cccc(F)c1 (stereo not drawn)	PrP 5UTR inh 66.0 (no result: TcdB inh) | PrP 5UTR single 90.3
CCOc1ccccc1C1C2=C(COC2=O)Nc2cc3c(cc21)OCO3 (stereo not drawn)	PrP 5UTR inh 64 | PrP 5UTR single 82
C=CCNC(=O)C1CCN(C(=O)c2ccc(-c3ccccc3)cc2)CC1	PrP 5UTR inh 60 (no result: TcdB inh) | PrP 5UTR single inconclusive
O=C(O)CCn1cc(C=C2C(=O)NC(=S)NC2=O)c(-c2ccccc2)n1	PrP 5UTR inh 74.4 | PrP 5UTR single inactive
C[C@@H]1CN([C@@H](C)CO)C(=O)c2cc(NC(=O)CCCN(C)C)ccc2O[C@H]1CN(C)C	none (no result: PfHsp40 yeast, RN4220 kill, ugtP null kill, PrP 5UTR inh)
O=C(CSc1nnc(-c2ccccc2)o1)Nc1ccccc1F	PrP 5UTR inh 60.0 | PrP 5UTR single 58.7
CON=C/C(C#N)=C/c1cc(C(=O)c2ccccc2)cn1C	none (no result: PfHsp40 yeast, PrP 5UTR inh, TcdB inh)
CC[C@@H]1C(c2ccccc2)=NN(c2ccccc2)[C@H]1C(=O)N1CCOC1=O	PrP 5UTR inh 62 | PrP 5UTR single inactive
Cc1ccc2c(c1)C(=O)c1c(C(=O)O)cccc1-2	PrP 5UTR inh 78.0 | PrP 5UTR single inactive
CN1C(=O)C(=Cc2ccc(N3CCCCC3)o2)C(=O)N(C)C1=S	PrP 5UTR inh 54.3 (no result: RN4220 kill, ugtP null kill, TcdB inh) | PrP 5UTR single inactive
O=C(N/N=C/c1ccccc1)c1[nH]c2ccc(Br)cc2c1-c1ccccc1	PrP 5UTR inh 58.8 (no result: RN4220 kill, ugtP null kill) | PrP 5UTR single 87.8
O=C(CSc1nnc(-c2ccc(Br)cc2)o1)Nc1cccc2ccccc12	none
CCN(C(=O)c1cc2cc(OC)ccc2oc1=O)c1ccccc1	PrP 5UTR inh 66.9 (no result: TcdB inh) | PrP 5UTR single inconclusive
CC[C@@H]1C(c2ccc(F)cc2)=NN(c2ccccc2)[C@H]1C(=O)N1CCOC1=O	none
COCCn1c(C)cc(C(=O)COC(=O)c2cccc(O)c2)c1C	PrP 5UTR inh 83 | PrP 5UTR single 79

Screens from PubChem.
